Assay results taken from the supplement of paper PMC10127200.
Structures can show the parent of a compound that is named as a salt.

These molecules were tested on DU145 (assay: Euclidean distance of Cell Painting phenotypic profile (signed KS, 77 features) to DMSO centroid (dimensionless distance); higher = stronger phenotypic change vs DMSO (phenoactivity)). Conditions: 48 h; 5 or 10 uM (library dependent).
How it was run: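 Harmony extracted 77 features from 20X confocal images (9 fields/well) of stained cells, scoring each as a signed Kolmogorov-Smirnov statistic against same-plate vehicle wells. The cells, five cancer lines and a healthy fibroblast line, had received library compounds for 48 h at 10 or 5 uM depending on library, with 0.1% DMSO final. Phenoactivity is the Euclidean distance from each plate-position-corrected, correlation-weighted, top-dose replicate-averaged profile to the median vehicle profile.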
`CN1[C@@H]2CC[C@H]1C[C@@H](OC(=O)C(CO)c1ccccc1)C2` (some centres undefined) [Atropine sulfate monohydrate] showed an Euclidean distance of 0.677. `CN1CCN(c2nc3ccccc3nc2Cl)CC1` showed an Euclidean distance of 1.04. In the case of `O=C([O-])C(Cl)Cl.[Na+]` [Sodium dichloroacetate (DCA)], the Euclidean distance is reported as 0.544. `CC(Cc1ccc(O)cc1)NCC(O)c1cc(O)cc(O)c1` (centres undefined) [Fenoterol hydrobromide] gave an Euclidean distance of 0.524. `CCC(COC(=O)c1cc(OC)c(OC)c(OC)c1)(c1ccccc1)N(C)C` (centres undefined) [Trimebutine] was tested, and the Euclidean distance was 0.604. For `O=C/C=C/c1ccccc1` [Cinnamaldehyde], the Euclidean distance was 0.988. For `COc1ccc2c(c1)[nH]c1c(C)nccc12` [Harmine hydrochloride], the Euclidean distance was 1.13. With `CC(=O)OCC1=C(C(=O)O)N2C(=O)[C@@H](N)[C@H]2SC1` [7-Aminocephalosporanic acid] the Euclidean distance was 1.16. `CN1c2ccccc2C(NCCCCCCC(=O)O)c2ccc(Cl)cc2S1(=O)=O` (centres undefined) [Tianeptine sodium] was tested, and the Euclidean distance was 0.767. Work on `CCCN1C[C@H](CSC)C[C@@H]2c3cccc4[nH]cc(c34)C[C@H]21` [Pergolide Mesylate] yielded an Euclidean distance of 1.06. `CC[C@H]1[C@@H]2C[C@H]3[C@@H]4N(C)c5ccccc5[C@]45C[C@@H]([C@@H]2[C@H]5O)N3[C@@H]1O` [Ajmaline] showed an Euclidean distance of 1.04. Work on `Cc1cccc(C)c1NC1=NCCCS1` [Xylazine] yielded an Euclidean distance of 1.01. For `Cn1c(CCCC(=O)O)nc2cc(N(CCCl)CCCl)ccc21` [Bendamustine], the Euclidean distance was 0.645. With `C[C@@H]1CC[C@@]2(OC1)O[C@H]1C[C@H]3[C@@H]4CC=C5C[C@@H](O[C@@H]6O[C@H](CO)[C@@H](O[C@@H]7O[C@@H](C)[C@H](O)[C@@H](O)[C@H]7O)[C@H](O)[C@H]6O[C@@H]6O[C@@H](C)[C@H](O)[C@@H](O)[C@H]6O)CC[C@]5(C)[C@H]4CC[C@]3(C)[C@H]1[C@@H]2C` [Dioscin] the Euclidean distance was 0.921. Work on `CCNC1(c2cccs2)CCCCC1=O` (centres undefined) [Tiletamine Hydrochloride] yielded an Euclidean distance of 1.26. Molecule `COc1cc(OC)c(OC)cc1C=O` [Asaraldehyde] has an Euclidean distance of 0.776. `OC(c1ccccc1)(c1ccccc1)C1CCNCC1` [Azacyclonol] gave an Euclidean distance of 3.75. `O=C1CCC[C@@H]2[C@H]3CCCN4CCC[C@@H](CN12)[C@@H]34` [(+)-Matrine] gave an Euclidean distance of 0.902. Work on `COc1ccc(CN2CCNCC2)c(OC)c1OC` [Trimetazidine dihydrochloride] yielded an Euclidean distance of 0.805. `CC[C@H](C)[C@H]1O[C@]2(C=C[C@@H]1C)C[C@@H]1C[C@@H](C/C=C(\C)[C@@H](O[C@H]3C[C@H](OC)[C@@H](O[C@H]4C[C@H](OC)[C@@H](O)[C@H](C)O4)[C@H](C)O3)[C@@H](C)/C=C/C=C3\CO[C@@H]4[C@H](O)C(C)=C[C@@H](C(=O)O1)[C@]34O)O2.CO[C@H]1C[C@H](O[C@H]2[C@H](C)O[C@@H](O[C@@H]3/C(C)=C/C[C@@H]4C[C@@H](C[C@]5(C=C[C@H](C)[C@@H](C(C)C)O5)O4)OC(=O)[C@@H]4C=C(C)[C@@H](O)[C@H]5OC/C(=C\C=C\[C@@H]3C)[C@]54O)C[C@@H]2OC)O[C@@H](C)[C@@H]1O` [Avermectin B1] showed an Euclidean distance of 1.59. `C[C@]12N[C@H](Cc3ccccc31)c1ccccc12` [MK-801 (Dizocilpine)] showed an Euclidean distance of 1.2. Molecule `CC(C)(C)c1cc(C=C(C#N)C#N)cc(C(C)(C)C)c1O` [Tyrphostin 9] has an Euclidean distance of 1.41. Work on `CCCN1C[C@H](CSC)C[C@@H]2c3cccc4[nH]cc(c34)C[C@H]21` [Pergolide mesylate] yielded an Euclidean distance of 1.01. In the case of `CN1[C@@H]2C[C@@H](OC(=O)[C@H](CO)c3ccccc3)C[C@H]1[C@@H]1O[C@@H]12` [Scopolamine HBr], the Euclidean distance is reported as 0.406. Molecule `C=CCN1CC[C@]23c4c5ccc(O)c4O[C@H]2C(=O)CC[C@@]3(O)[C@H]1C5` [Naloxone HCl] has an Euclidean distance of 0.671. Work on `CCN(C)C(=O)Oc1cccc([C@H](C)N(C)C)c1` [Rivastigmine Tartrate] yielded an Euclidean distance of 0.382. For `N#Cc1nn(-c2c(Cl)cc(C(F)(F)F)cc2Cl)c(N)c1[S+]([O-])C(F)(F)F` (centres undefined) [Fipronil], the Euclidean distance was 0.897. For `COC(=O)C1=CCCN(C)C1` [Arecoline HBr], the Euclidean distance was 1.03. In the case of `N[C@@H](Cc1ccc(N(CCCl)CCCl)cc1)C(=O)O` [Melphalan], the Euclidean distance is reported as 1.19. Work on `C[S+]([O-])CCCCN=C=S` (centres undefined) [sulforaphane] yielded an Euclidean distance of 1.89. For `Cc1ccc(-n2nccn2)c(C(=O)N2CCN(c3nc4cc(Cl)ccc4o3)CC[C@H]2C)c1` [Suvorexant (MK-4305)], the Euclidean distance was 0.945. `COC(=O)C1=CCCN(C)C1` [Arecoline] was tested, and the Euclidean distance was 0.841. In the case of `CCN1CCN(C(=O)Cc2ccc(Nc3ncc(F)c(Nc4ccc(C(=O)Nc5ccccc5Cl)cc4)n3)cc2)CC1` [Aurora A Inhibitor I], the Euclidean distance is reported as 1.39. `CC(C)[C@]12O[C@H]1[C@@H]1O[C@]13[C@]1(O[C@H]1C[C@H]1C4=C(CC[C@@]13C)C(=O)OC4)[C@@H]2O` [Triptolide (PG490)] gave an Euclidean distance of 3.16.
